Screening results from PubChem BioAssay.
PP1 inh: blocks human PP1-alpha phosphatase, a PP5 counter-screen. P62136. inhibition, % at 6.7 µM. AID 2235. 320,000 compounds, 0.9% hits. purified PP1alpha, OMFP fluorescence;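 active = inhibition above the mean inhibition of all tested compounds plus 3 SD, computed separately for each screening campaign, cut at about 15% in these data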
Granule exo inh: lytic granule exocytosis inhibition. 360,000 compounds, 0.66% hits. inhibition, % at 10 µM. TALL-104 LAMP-1 surface exposure, flow cytometry; cells stimulated with thapsigargin and PMA;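 active = inhibition above about 55%, limit read from the data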
IDE inh: inhibitors of human insulin-degrading enzyme in cells; P14735; HEK cells, FAbetaB cleavage, fluorescence polarization; inhibition, % at 5.59 µM; 320,000 compounds, 0.41% hits; AID 434962;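 active = percent inhibition above the average of all tested compounds plus 3 SD, set per screening campaign, cut at about 16% in these data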;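 note: IDE supplied by intact live HEK cells; FP after avidin binding of uncleaved biotin substrate so inhibition keeps polarization high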
PP5 inh: inhibitors of human protein phosphatase 5 (PP5) | P53041 | purified PP5c, OMFP substrate fluorescence | inhibition, % at 6.7 µM | 320,000 compounds, 0.18% hits;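 active = inhibition above the campaign's mean inhibition across all tested compounds plus 3 SD, cut at about 9.5% in these data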
Target sequence (P53041 whole entry, looked up): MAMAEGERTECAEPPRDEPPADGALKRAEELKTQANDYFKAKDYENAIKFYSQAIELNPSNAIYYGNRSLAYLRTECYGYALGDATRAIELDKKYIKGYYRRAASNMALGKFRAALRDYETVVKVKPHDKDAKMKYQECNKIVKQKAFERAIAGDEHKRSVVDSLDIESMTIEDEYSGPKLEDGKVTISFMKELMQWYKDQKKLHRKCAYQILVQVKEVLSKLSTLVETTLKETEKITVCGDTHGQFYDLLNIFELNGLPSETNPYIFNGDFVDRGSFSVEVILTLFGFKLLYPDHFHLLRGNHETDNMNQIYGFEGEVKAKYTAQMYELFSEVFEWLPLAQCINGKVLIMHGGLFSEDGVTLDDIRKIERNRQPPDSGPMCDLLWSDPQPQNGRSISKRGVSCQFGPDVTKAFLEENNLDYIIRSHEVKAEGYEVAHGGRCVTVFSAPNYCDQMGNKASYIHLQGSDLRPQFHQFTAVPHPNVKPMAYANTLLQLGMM
IDE cell activ: IDE (human) activation, cell-based; HEK cells, FAbeta-B cleavage, fluorescence polarization; 0% vehicle, 100% cell-free pure enzyme wells; activation, % at 5.96 µM; 340,000 compounds, 0.073% hits; P14735;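 active = activation above the mean of all tested compounds plus 3 SD, set per screening campaign, cut at about 17% in these data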
SKKanGAS inh: SKKanGAS growth inhibition. S. pyogenes SKKanGAS, kanamycin growth, BacTiter-Glo, 6 h. inhibition, % at 7.5 µM. 300,000 compounds, 1.3% hits;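 active = mean replicate score, as percent of positive control median, at least 50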;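 note: strain carries kanamycin resistance gene driven by streptokinase promoter and grows in 40 µg/ml kanamycin; loss of luminescence reflects streptokinase promoter inhibition or plain growth inhibition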
Exocytosis CP01: lytic granule exocytosis inhibition; shares compounds with Granule exo inh; TALL-104 cells, LAMP-1 externalization, flow cytometry; stimulated with PMA plus thapsigargin; inhibition, % at 10 µM; 1,500 compounds, 11% hits; AID 651954; in the data active = inhibition above about 60%
Of the large screens only hits and unclear results are named; the others gave an inactive call (follow-up assays come after a bar, where shown); ! = not active in a repeat. Only some compounds are listed: those with a hit (about 2.8% of all), similar ones and a draw of the others.

COc1ccc(-c2cc([C@H]3[C@H]4C=CC[C@@H](C)[C@@H]4C(=O)N3Cc3ccccc3)ccc2F)cc1	Granule exo inh 57 | Exocytosis CP01 inactive
Oc1c(CN2CCOCC2)ccc2ccccc12	Granule exo inh 86 (no result: PP1 inh, IDE inh, PP5 inh) | Exocytosis CP01 inactive
CCOc1ccc2c(c1)C(C)=CC(C)(C)N2S(=O)(=O)c1ccc(NC(C)=O)cc1	Granule exo inh 69 | Exocytosis CP01 inactive
COc1ccc(Cc2nnc(NC(=O)Nc3ccc(C)cc3)s2)cc1OC	Granule exo inh 65 | Exocytosis CP01 inactive
CCCCNC(=O)c1ccc2nc(-c3ccco3)c(-c3ccco3)nc2c1	none
O=C(CN1C(=O)/C(=C\c2cccc(Br)c2)Oc2ccccc21)NCCCN1CCOCC1	Granule exo inh 64 | Exocytosis CP01 96
COC1CC(NC(C)=O)C(OC(=O)c2ccccc2)C(CBr)O1 (stereo not given)	none (no result: PP1 inh, IDE inh, PP5 inh, IDE cell activ, SKKanGAS inh)
COc1ccc(CNC(=O)O[C@H]2C[C@@H]3C(=O)N(c4ccccc4)C(=O)[C@@H]3[C@@H]3CN(S(=O)(=O)c4ccc(C)cc4)C[C@]23O)cc1OC	none (no result: PP1 inh, IDE inh, PP5 inh, IDE cell activ, SKKanGAS inh)
CCOC(=O)C1CCCN(c2nc3ccccc3nc2C(C#N)C(=O)OCCOC)C1 (stereo not given)	none
COCc1cc(C)nc2sc(C(=O)Nc3ccc(C(=O)OC)cc3)c(N)c12	Granule exo inh 85 | Exocytosis CP01 inactive
Cc1ccc(C)n1-c1nn(S(=O)(=O)c2ccccc2)c2cccc(F)c12	Granule exo inh 56 (no result: IDE cell activ) | Exocytosis CP01 inactive
CCCN1CCc2c(sc3nc(SC)n(-c4ccccc4)c(=O)c23)C1	none
CC(=O)N(c1nc(CCl)cs1)c1cccc(C)c1C	none
N#Cc1ccccc1OCc1cccc(S(=O)(=O)N2CCOCC2)c1	none (no result: SKKanGAS inh)
O=C(Nc1cccc(-c2ccc(F)cc2)c1)C1CCCN(C(=O)c2cscn2)C1 (stereo not given)	none
CC(=O)O[C@@H]1[C@H]2[C@@H](C[C@@H](C)[C@@H]3CCC(=O)[C@@]13C)OC(=O)[C@@H]2C	none
CCOc1ccc(C(=O)Nc2ccc3nc(N4CCN(CC)CC4)cc(C)c3c2)cc1	Granule exo inh 63 | Exocytosis CP01 inactive
COc1ccc(C(C)=O)cc1COC(=O)c1cc2ccccc2cc1O	Granule exo inh 91 | Exocytosis CP01 inactive
COc1ccc2nc(N/C(N)=N/C(=S)Nc3cccc(C)c3)nc(C)c2c1	none
COc1ccccc1NC(=O)C(C)N(C)Cc1ccc(Cl)s1 (stereo not given)	Granule exo inh 58 | Exocytosis CP01 inactive
Cc1ccc2c(c1)c(N=NC(N)=S)c(O)n2Cc1ccccc1	none
COc1ccc(OC)c(NC(=O)CS(=O)(=O)c2ccccc2)c1	none
Cn1c(=O)c2cc(NC(=S)NCc3ccccc3F)ccc2n1C	none (no result: PP1 inh, IDE inh, PP5 inh, IDE cell activ, SKKanGAS inh)
COc1ccc(-c2nc(C(=O)NCCCN3CCOCC3)cc3c2[nH]c2ccccc23)cc1OC	none
COc1ccc(C(=O)CCN2CCCC(C)C2)cc1 (stereo not given)	Granule exo inh 71 | Exocytosis CP01 inactive
CCN1CCN(c2ccc(Nc3ccnc4ccccc34)cc2)CC1	none (no result: SKKanGAS inh)
CC(COc1ccc(/C=C/c2ccccc2)cc1)[N+](C)(C)C (stereo not given)	none (no result: SKKanGAS inh)
CCN1CCN(CCNC(=O)c2ccc(/C=C3/Sc4ccccc4N(Cc4cccc(Cl)c4)C3=O)cc2)CC1	Granule exo inh 79, IDE cell activ 38 | Exocytosis CP01 inactive
O=C(CNS(=O)(=O)c1c(Cl)cccc1Cl)OCC(=O)c1ccc[nH]1	none
COc1ccc(N(CC(=O)NCCSc2ccccn2)S(=O)(=O)c2ccccc2)c(OC)c1	Granule exo inh 65 | Exocytosis CP01 101
CCCN1C(=O)C(NC(C)=O)c2ccccc21 (stereo not given)	none
Clc1cccc(Cc2c(-c3ccco3)nc3c4ccccc4ccn23)c1	Granule exo inh 96 (no result: PP1 inh, IDE inh, PP5 inh, IDE cell activ, SKKanGAS inh) | Exocytosis CP01 inactive
CCN(CC)c1ccc(C(NC(=O)C(C)C)c2ccc3cccnc3c2O)cc1 (stereo not given)	none (no result: PP1 inh, IDE inh, PP5 inh, IDE cell activ, SKKanGAS inh)
CCc1ccc(/C=C2/Sc3ccccc3N(CC(=O)NCCCN3CCOCC3)C2=O)cc1	Granule exo inh 66 | Exocytosis CP01 63
Fc1cccc(Cc2c(-c3ccco3)nc3c4ccccc4ccn23)c1	Granule exo inh 87 (no result: PP1 inh, IDE inh, PP5 inh, IDE cell activ, SKKanGAS inh) | Exocytosis CP01 inactive
CC(NCCCOc1cccc2ccccc12)c1ccccc1 (stereo not given)	Granule exo inh 61 | Exocytosis CP01 inactive
O=C(/C=C/c1ccccc1)NC(=S)Nc1ccc(N2CCOCC2)c(Cl)c1	none
O=[N+]([O-])CC(c1ccccc1)c1c[nH]c2ccccc12 (stereo not given)	none (no result: IDE cell activ)
Cc1cccc(NC(=O)c2cc3cc([N+](=O)[O-])ccc3s2)n1	none
CCn1cc(/C=N\NC(=O)C2(C)CC2(Cl)Cl)c(C)n1 (stereo not given)	none
COCCNC(=S)N(CCc1c(C)[nH]c2ccc(Cl)cc12)Cc1cccs1	Granule exo inh 104 | Exocytosis CP01 inactive
O=S(=O)(c1ccc(Cl)cc1)N1CCN(CCc2ccncc2)CC1	none
CC(NC(=O)CCC(=O)c1ccc(F)cc1)C1CC2CCC1C2 (stereo not given)	Granule exo inh 104 | Exocytosis CP01 inactive
O=C(NCc1cccnc1)/C(=C\c1ccc(-c2ccc(Br)cc2)o1)S(=O)(=O)c1ccccc1	Granule exo inh 83 | Exocytosis CP01 inactive
CCOC(=O)Nc1nc(-c2ccc(F)cc2F)cs1	Granule exo inh 65 | Exocytosis CP01 inactive
CCOC(=O)c1c2c(n(Cc3ccccc3)c1C)C(=O)C(=O)c1ccccc1-2	Granule exo inh 99 (no result: PP1 inh, IDE inh, PP5 inh, SKKanGAS inh) | Exocytosis CP01 inactive
COc1ccc(OC)c(N(CC(=O)NCCSCc2ccco2)S(=O)(=O)c2ccccc2)c1	Granule exo inh 85 | Exocytosis CP01 inactive
O=C(NCc1ccccc1F)c1ccc(S(=O)(=O)N2CCCC2)cc1	none (no result: PP1 inh, IDE inh, PP5 inh, IDE cell activ, SKKanGAS inh)
COc1ccccc1N(CC(=O)Nc1ccc(Cc2ccncc2)cc1)S(=O)(=O)c1ccccc1	Granule exo inh 66 | Exocytosis CP01 inactive
CN1CCN(c2ccc(Nc3ccnc4cc(Cl)ccc34)cc2)CC1	Granule exo inh 67 | Exocytosis CP01 inactive
Cc1ccc2nc(NC(=O)c3ccccc3F)sc2c1	none
O=C(COC(=O)c1cc[n+]([O-])cc1)Nc1ccc([N+](=O)[O-])cc1	none
CCc1cc2c(CN(C)Cc3ccccc3F)cc(=O)oc2cc1O	Granule exo inh 59 | Exocytosis CP01 inactive
Nc1ccccc1C(=O)C[C@H](N)C(=O)O	none (no result: PP1 inh, IDE inh, PP5 inh, SKKanGAS inh)
O=C(CCNC(=O)c1ccccc1)NCCc1ccc(Cl)cc1	none
Cc1ccc(C(=O)NC(=O)CSc2nncn2C)cc1	none
N/C(=N\C(=S)Nc1ccc2c(c1)OCO2)c1ccccc1	none (no result: PP1 inh, IDE inh, PP5 inh, IDE cell activ, SKKanGAS inh)
Clc1ccc(C2Nc3cccc4cccc(c34)N2)c(Cl)c1	Granule exo inh 74 (no result: PP1 inh, IDE inh, PP5 inh, SKKanGAS inh) | Exocytosis CP01 inactive
